Assay outcomes from PubChem BioAssay.
Only some compounds are listed: those with a hit (about 21% of all), similar ones and a draw of the others.
NS1 inh: qHTS Assay for Inhibitors of Influenza NS1 Protein Function; actives 0.4% (n = 270,000); AID 2326, 2010; Potency, µM (doses to about 46.1 µM), for the others: at the top dose activity, positive = more growth; further: potency means the concentration at half of the fitted maximal effect; actives are rising curves; nearly all actives have a fitted effect of over 50% in size
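OD600 was taken as the measure of yeast growth restored by compound in an NS1-expressing S. cerevisiae strain. Cells had been washed out of glucose medium and diluted 1:100 into galactose -URA medium, pH 6.0.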
Shiga toxin inh: A qHTS for Small Molecule Inhibitors of Shiga Toxin; Vero cells, Shiga toxin protein synthesis inhibition reporter; inhibition, % at 38.7 µM; actives 9.2% (n = 290,000); AID 2315, 2010; in the data active means inhibition mostly above about 28%, no sharp cut-off; inactive means mostly below about 43%; further: 0% is about no effect
Cycloheximide cs: Cycloheximide Counterscreen for Small Molecule Inhibitors of Shiga Toxin; AID 2314, 2010; max response, %; actives 12% (n = 300,000); cell reporter, cycloheximide protein synthesis inhibition counterscreen; in the data active means max response mostly above about 13%, no sharp cut-off; inactive means mostly below about 14%; further: read at 38.3 µM for the half of the compounds with a filed dose; 0% is about no effect
Pf growth 96h: Primary qHTS for delayed death inhibitors of the malarial parasite plastid, 96 hour incubation; P. falciparum luciferase reporter growth, 96 h; Potency, µM (titrated, usually from 28.7 µM), for the others: at the top dose activity change, negative = inhibition, actives largely listed as inhibitors; actives 6.9% (n = 320,000); AID 504834, 2011; active means well fitted inhibition curve with a large enough effect; inconclusive means small, poorly fitted or top-dose-only effect, or another doubt; inactive means no such curve, though single readings can be large or run the other way; further: potency means the concentration at half of the fitted maximal effect; on the % scale 0 is the no-effect control and ±100 the full control effect
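Delayed-death screen, second-generation endpoint: infected erythrocytes, 2% hematocrit, 0.05% parasitemia final; 96 hours at 37 C, 5% CO2; luciferase detection reagent; luminescence decrease equals reduced growth.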
Pf growth 48h: Primary qHTS for delayed death inhibitors of the malarial parasite plastid, 48 hour incubation. P. falciparum luciferase growth in erythrocytes, 48 h. Potency, µM (highest dose often 28.7 µM), inactives show top-dose activity change, negative = inhibition, actives largely listed as inhibitors. actives 5.9% (n = 310,000). AID 504832, 2011; active means well fitted inhibition curve with a large enough effect; inconclusive means small, poorly fitted or top-dose-only effect, or another doubt; inactive means no such curve, though single readings can be large or run the other way; further: potency means the concentration at half of the fitted maximal effect; on the % scale 0 is the no-effect control and ±100 the full control effect
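Here the parasites carry a stable luciferase gene and grow inside erythrocytes in Albumax-based RPMI medium with compound for one erythrocytic cycle. Activity is scored as loss of luminescent signal.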
SARS PLpro yeast: qHTS of Yeast-based Assay for SARS-CoV PLP; S. cerevisiae expressing SARS-CoV PLpro, growth rescue; Potency, µM (highest dose often 32.9 µM), for the others: top-dose activity, positive = growth rescue, actives largely listed as activators; actives 0.19% (n = 330,000); further: potency means the concentration at half of the fitted maximal effect; 0% is about no effect; nearly all actives have a fitted effect of over 55% in size
Active calls of the source: *; ? = inconclusive; . = not tested or not shown; [ ] = dose if it differs, or a comment. Unless noted, the call rests on the fitted dose curve.

SMILES | NS1 inh | Shiga toxin inh | Cycloheximide cs | Pf growth 96h | Pf growth 48h | SARS PLpro yeast
CN1CCN(CC(O)COC(c2ccc(Cl)cc2)c2ccc(Cl)cc2)CC1 (configuration not stated) | 2.2% | -4.7 | -6.5 | 9.28µM* | . | 1.0%
O=C(NNc1c2ccccc2nc2ccccc12)c1ccc(O)cc1O | 6.4% | 16.7 | 13.9 | ? | ? | -0.6%
COc1ccc2nc(N(Cc3ccccc3)C(=O)CCNC(C)=O)sc2c1 | 0.8% | 43.9* | 21.5 | -2.3% | 60.2% | -4.9%
CCC(=O)NC(c1ccc(OC)cc1)c1c(O)ccc2ccccc12 (configuration not stated) | -0.3% | -4.4 | -2.9 | -17.0% | ? | 20.7%
COc1cc2c(cc1OC)CN(C(=O)c1cccc(S(=O)(=O)N3CCc4ccccc43)c1)CC2 | . | . | . | 11.7µM* | 10.4µM* | -4.8%
CC(Oc1cc(-c2ccccc2)cc2ccccc12)C(=O)N1CCOCC1 (configuration not stated) | -8.8% | -22.4 | 11.2 | . | ? | 5.9%
Oc1cccc(/C=N/Nc2cccc3cccnc23)c1 | 1.2% | 123.3* | 44.3* | 224.0% | -21.7% | 2.3%
COc1cc(C(=O)NC(=S)Nc2ccc(NC(=O)c3ccco3)cc2)cc(OC)c1OC | 24.0% | -1.9 | 2.9 | 0.0% | -19.5% | 19.4%
O=C(CN(Cc1ccccc1)C(=O)c1cccc([N+](=O)[O-])c1)Nc1c(Cl)cc(Cl)cc1Cl | 0.4% | -1.5 | -5.0 | 265.0% | -7.5% | 12.9%
O=C(NCC1CCN(Cc2ccc(F)cc2)CC1)C1CCCN(c2ncnc3c2nc2n3CCCCC2)C1 (configuration not stated) | -2.9% | -6.6 | -1.1 | 9.28µM* | ? | -1.8%
COc1cc(/C=N\Nc2nncn2N)ccc1OC(C)=O | -1.3% | 19.0 | 17.0* | 0.928µM* | 37.6% | 21.0%
COc1ccc(/C(N)=N/OC(=O)C2CCC(=O)N2S(=O)(=O)c2ccc(C)cc2)cc1OC (configuration not stated) | -2.1% | -7.4 | -2.0 | 178.5% | 3.4% | 6.6%
O=C(Nc1ccc2c(c1)OCO2)N1CCC(CO)(CC2CCCCO2)CC1 (configuration not stated) | 1.8% | 46.1* | 17.0* | -6.8% | -14.2% | -1.8%
COc1ccc(S(=O)(=O)N/N=c2\oc3c(OC)cccc3cc2S(=O)(=O)c2ccc(C)cc2)cc1OC | . | -17.9 | 3.3 | -10.6% | ? | 3.5%
O=C(CCCCn1c(=O)c2ccccc2n(CC(=O)Nc2ccc(F)cc2)c1=O)NCc1ccco1 | 4.3% | 15.3 | -1.5 | ? | 11.7µM* | 3.6%
[O-][n+]1cccc2c(Br)cc(Br)c(O)c21 | . | -15.8 | -1.8 | 0.0% | 12.5% | -21.1%
COc1ccc(NC(=O)c2ccc(-c3nn(C)c(=O)c4ccccc34)cc2)cc1 | 0.9% | -9.9 | -2.0 | 428.9% | -20.5% | 1.3%
Cc1cccc(OCCCC(=O)NCCc2ccccc2)c1 | -8.6% | 23.6 | -2.3 | -9.6% | -3.1% | -13.1%
OC(COC(c1ccc(Cl)cc1)c1ccc(Cl)cc1)CN1CCCC1 (configuration not stated) | 7.0% | -13.9 | -1.1 | 4.65µM* | ? | .
CC(=O)c1ccc(N2CCN(C(=O)c3cc(-c4ccncc4)nc4ccc(Cl)cc34)CC2)cc1 | -13.6% | 23.8 | 14.2* | 0.0% | ? | ?
Cc1ccc2nc(-c3ccc(N4C(=N)SC5CS(=O)(=O)CC54)cc3)sc2c1 (configuration not stated) | 20.8% | 126.3* | 46.4* | -14.3% | 46.0% | 6.2%
CCC(c1nnc(SCC(=O)NC2CCCCC2)n1Cc1ccccc1)N(C)C (configuration not stated) | . | . | . | -15.6% | ? | .
Cc1ccc(CN2CCN(C(=O)c3ccncc3)CC2)cc1 | 3.8% | -7.4 | -5.8 | 8.3% | 0.6% | -1.0%
CC(C)CC(=O)Nc1nc2ccc(S(C)(=O)=O)cc2s1 | 3.9% | 66.8* | 17.4* | ? | -10.5% | -0.8%
COc1cc(C(=O)N2CCN(S(=O)(=O)c3cccs3)CC2)cc(OC)c1C | -0.4% | -12.8 | 5.6 | ? | ? | -1.7%
CCCCOC(=O)Nc1nnc(CC)s1 | 0.4% | 56.0* | 43.4* | 163.6% | . | 7.1%
O=C(NCCC1=CCCCC1)c1cc2c(s1)CS(=O)(=O)C2 | 2.3% | 24.7* | 17.4* | 1.8% | 39.4% | 5.1%
O=C(NNc1c2ccccc2nc2ccccc12)C12CC3CC(CC(C3)C1)C2 | 3.4% | 9.5 | -1.0 | 13.1µM* | ? | -3.6%
CCCc1nc(Nc2nc3ccccc3o2)nc(C)c1C(=O)OCC | -2.6% | 128.9* | 61.1* | . | 125.8% | 0.9%
COCCCNC(=O)C1=CCN(S(=O)(=O)c2ccc(C)cc2)CC1 | 11.2% | -12.4 | -3.2 | ? | 6.2% | 4.1%
